Assay [1] can be described thus: antimalarial activity against Dd2 strain (AID 2302;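 active = growth inhibition above 50% at the single 2 µM test dose, taken to imply half-maximal potency below 2 µM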;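 also: 0% = DMSO untreated growth and 100% = chloroquine plus artemisinin killed control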). As to conditions: P. falciparum Dd2 in RBCs, LDH growth readout, 72 h; at 2 µM; active compounds read high.
Assay [2] can be described thus: human hepatoma cell viability loss – ATP luminescence, cytotoxicity control for P. falciparum antimalarial project, primary screen (AID 2303;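 active = inhibition above 50%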;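 also: 0% = DMSO wells and 100% = digitonin-killed cells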). As to conditions: HepG2 viability, 24-48 h, at 10 µM, active compounds read high.
Assay [3] addresses L-lactate dehydrogenase (Plasmodium falciparum (isolate CDC / Honduras)) (UniProt Q27743). Put plainly: PfLDH activity inhibition – cell lysate, 3D7 strain, counter-screen for P. falciparum growth inhibition project (AID 2304).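 Also: 0% = vehicle and 100% = reference inhibitor.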 As to conditions: P. falciparum 3D7 crude extract, LDH APAD/NBT absorbance; at 2 µM; active compounds read high. For orientation: A counterscreen serves to expose hits that act by an unwanted route or on another target.

Assay [4] is described as follows: inhibition of 3D7 malaria parasite growth – strain 3D7 (AID 2306).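 Also: 0% = DMSO wells and 100% = chloroquine plus artemisinin control wells.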 Conditions: P. falciparum 3D7 erythrocytic growth, LDH absorbance, 72 h; at 2 µM; active compounds read high.
Assay [5] addresses Calcium-dependent protein kinase 1 (Plasmodium falciparum (isolate 3D7)) (UniProt P62344). Put plainly: PfCDPK1 kinase inhibitors, biochemical, TCAMS library (AID 1159585; cut-off not given, nearly all actives have IC50 up to about 0.98 µM;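 also: inhibitors leave more ATP so luminescence rises with inhibition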). Conditions: recombinant PfCDPK1, Kinase-Glo ATP depletion luminescence. (Kinase-Glo measures the ATP left after a reaction by luminescence.)
Assay [6] deals with Plasmodium falciparum protein kinase 6 (PK6, PF3D7_1337100) (UniProt Q8IDW1). In words: PfPK6 kinase inhibitors, biochemical, TCAMS library (AID 1159586). Conditions: recombinant PfPK6, Kinase-Glo ATP depletion luminescence.
Plasmodium falciparum protein kinase 6 (PK6, PF3D7_1337100), sequence (Q8IDW1 1-305): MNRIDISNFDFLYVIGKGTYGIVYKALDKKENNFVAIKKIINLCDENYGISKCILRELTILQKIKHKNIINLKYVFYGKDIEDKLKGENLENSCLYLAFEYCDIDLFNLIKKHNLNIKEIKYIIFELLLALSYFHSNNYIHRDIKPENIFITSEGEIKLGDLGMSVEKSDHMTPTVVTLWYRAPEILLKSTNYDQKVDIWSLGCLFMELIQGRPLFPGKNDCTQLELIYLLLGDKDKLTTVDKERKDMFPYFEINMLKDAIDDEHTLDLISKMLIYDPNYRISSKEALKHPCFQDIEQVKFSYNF
Assay [7] has as its target Protein kinase 7 (PK7), Plasmodium falciparum 3D7 (PF3D7_0213400) (UniProt Q7YTF7). In words: inhibition of Plasmodium PK7 catalytic activity – biochemical, TCAMS antimalarial set, Kinase-Glo luminescence (AID 1159587). Conditions: recombinant PfPK7, Kinase-Glo ATP depletion luminescence.
For assay [8], the target named is Calcium-dependent protein kinase 4 (Plasmodium falciparum (isolate 3D7)) (UniProt Q8IBS5). Put plainly: PfCDPK4 kinase inhibitors, biochemical, TCAMS library (AID 1159588; cut-off not given, nearly all actives have IC50 up to about 0.91 µM). As to conditions: recombinant PfCDPK4, Kinase-Glo ATP depletion luminescence.
Calcium-dependent protein kinase 4 (Plasmodium falciparum (isolate 3D7)), sequence (Q8IBS5 whole entry, looked up): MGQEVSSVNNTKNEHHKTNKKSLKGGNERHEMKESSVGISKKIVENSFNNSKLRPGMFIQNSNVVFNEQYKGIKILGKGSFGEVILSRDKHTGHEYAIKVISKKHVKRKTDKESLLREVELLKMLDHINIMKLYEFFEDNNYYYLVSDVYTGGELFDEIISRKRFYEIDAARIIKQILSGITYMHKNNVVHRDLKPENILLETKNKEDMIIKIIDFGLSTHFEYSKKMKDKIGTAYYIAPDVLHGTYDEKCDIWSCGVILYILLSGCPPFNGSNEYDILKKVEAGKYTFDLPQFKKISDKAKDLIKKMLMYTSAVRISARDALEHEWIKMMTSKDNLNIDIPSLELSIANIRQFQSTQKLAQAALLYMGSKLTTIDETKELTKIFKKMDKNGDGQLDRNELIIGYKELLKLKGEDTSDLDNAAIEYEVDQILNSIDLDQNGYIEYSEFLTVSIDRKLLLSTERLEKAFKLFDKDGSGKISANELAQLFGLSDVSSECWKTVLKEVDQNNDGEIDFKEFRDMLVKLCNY

This is an account of results in PubChem BioAssay.

SMILES strings stand for the structures. Values without a mark were called inactive. For some of these results: Results with a measured potency or affinity are listed apart. Activity calls are given as the source filed them. Unless noted, no rule for the calls is given here.

Calcium-dependent protein kinase 1 (Plasmodium falciparum (isolate 3D7)), sequence (P62344 whole entry, looked up): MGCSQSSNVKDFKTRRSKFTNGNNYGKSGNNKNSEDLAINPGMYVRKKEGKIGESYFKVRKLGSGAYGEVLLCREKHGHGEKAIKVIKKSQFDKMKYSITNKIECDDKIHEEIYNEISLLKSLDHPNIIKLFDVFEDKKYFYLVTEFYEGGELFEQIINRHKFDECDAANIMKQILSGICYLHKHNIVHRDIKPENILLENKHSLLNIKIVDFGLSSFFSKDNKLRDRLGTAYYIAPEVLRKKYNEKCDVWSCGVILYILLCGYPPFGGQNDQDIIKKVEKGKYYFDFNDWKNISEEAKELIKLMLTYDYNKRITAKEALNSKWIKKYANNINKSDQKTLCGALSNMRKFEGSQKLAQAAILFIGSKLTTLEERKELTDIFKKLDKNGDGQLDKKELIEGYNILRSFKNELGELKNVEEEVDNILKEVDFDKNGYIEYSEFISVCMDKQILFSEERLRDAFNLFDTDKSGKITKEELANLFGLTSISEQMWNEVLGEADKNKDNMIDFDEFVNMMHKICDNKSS
L-lactate dehydrogenase (Plasmodium falciparum (isolate CDC / Honduras)), sequence (Q27743 whole entry, looked up): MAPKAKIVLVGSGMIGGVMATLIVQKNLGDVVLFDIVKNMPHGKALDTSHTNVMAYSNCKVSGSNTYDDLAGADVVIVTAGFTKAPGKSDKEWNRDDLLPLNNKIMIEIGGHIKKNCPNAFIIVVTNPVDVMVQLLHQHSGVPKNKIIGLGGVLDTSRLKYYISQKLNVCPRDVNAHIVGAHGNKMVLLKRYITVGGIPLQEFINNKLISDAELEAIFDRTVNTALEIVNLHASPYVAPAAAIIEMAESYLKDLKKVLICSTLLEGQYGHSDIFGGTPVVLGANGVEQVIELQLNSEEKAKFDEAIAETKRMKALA
Protein kinase 7 (PK7), Plasmodium falciparum 3D7 (PF3D7_0213400), sequence (Q7YTF7 1-343): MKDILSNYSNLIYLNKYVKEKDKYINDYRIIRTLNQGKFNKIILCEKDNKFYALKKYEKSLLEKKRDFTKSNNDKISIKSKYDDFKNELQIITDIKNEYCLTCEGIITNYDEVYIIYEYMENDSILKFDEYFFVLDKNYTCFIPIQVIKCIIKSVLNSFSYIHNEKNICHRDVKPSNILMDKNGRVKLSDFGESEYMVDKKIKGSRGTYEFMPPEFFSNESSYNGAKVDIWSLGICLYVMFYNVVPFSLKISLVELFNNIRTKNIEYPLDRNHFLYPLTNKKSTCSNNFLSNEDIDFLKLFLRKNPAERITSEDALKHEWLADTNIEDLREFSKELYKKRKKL

By inhibition is commonly meant the change of the read-out against control, counted positive when it falls. On to `FC(F)(F)c1ccc2nc(-c3ccc(-c4cccc(CNCc5cnn(-c6ccccc6)n5)c4)s3)[nH]c2c1`, for which the growth inhibition is 91% (active) in assay [1] and 101% (active) in assay [4]. The inhibition in assay [2] was 38%; in assay [3] it was -2%. In addition, the result in assay [5], in assay [6], in assay [7] and in assay [8] was inactive.

Consider `COc1ccc2ncc(Cl)c([C@@H](O)CN3CCC(NCc4cc5c(cn4)OCCO5)CC3)c2c1`, for which the growth inhibition in assay [1] is 100% (active); in assay [4], 101% (active). The inhibition in assay [2] is 8%; in assay [3], 3%. In addition, the outcome in assay [5], in assay [6], in assay [7] and in assay [8] was inactive.

`CCc1c[nH]c2c(N(c3ccccc3)S(C)(=O)=O)cc(C(=O)N[C@@H](Cc3ccccc3)[C@H](O)CNC(C)(C)CCCC(C)C)cc12`: the figures for the growth inhibition in assay [1] and in assay [4] were 96% (active) and 98% (active), respectively. In addition, the inhibition in assay [2] was 99% (active); in assay [3], -1%. The outcome in assay [5], in assay [6], in assay [7] and in assay [8] was inactive.

On to `O=C(Nc1cccc(CN2CCN(Cc3cccc(O)c3)CC2)c1)c1ccc(Cl)c(Cl)c1`, for which the values for the growth inhibition in assay [1] and in assay [4] were 35% and 100% (active), respectively. Further, the inhibition is 28% in assay [2] and -1% in assay [3]. The result in assay [5], in assay [6], in assay [7] and in assay [8] was inactive.

`COc1cc(C(=O)N2CCOC(CCN3CC[C@@H]4c5ccccc5C[C@@H]43)(c3ccc(Cl)c(Cl)c3)C2)cc(OC)c1OC` (stereo not given in full): the results for the growth inhibition in assay [1] and in assay [4] were 82% (active) and 88% (active), respectively. The inhibition is 32% in assay [2] and 1% in assay [3]. In addition, the outcome in assay [5], in assay [6], in assay [7] and in assay [8] was inactive.

For the compound `O=C(Nc1cccc(-c2csc(NC(=O)c3ccc4ccccc4c3)n2)c1)c1ccc2ccccc2c1`, the growth inhibition in assay [1] was 35%; in assay [4], 89% (active). For the same compound, the inhibition in assay [2] is 3%; in assay [3], -2%. Moreover, the outcome in assay [5], in assay [6], in assay [7] and in assay [8] was inactive.

Regarding `CN(CC(=O)Nc1cc(C(F)(F)F)ccc1-n1cncn1)Cc1nc2ccccc2s1`, the figures for the growth inhibition in assay [1] and in assay [4] were 64% (active) and 87% (active), respectively. For the same compound, the inhibition in assay [2] was 3%; in assay [3], 0%. Further, the outcome in assay [5], in assay [6], in assay [7] and in assay [8] was inactive.

Consider `CC(=O)Nc1nc(N)c2c(ccc3c2ccn3CC(C)C)n1`, for which the values for the growth inhibition in assay [1] and in assay [4] were 78% (active) and 94% (active), respectively. Also, the inhibition in assay [2] is 66% (active); in assay [3], -3%. In addition, the outcome in assay [5], in assay [6], in assay [7] and in assay [8] was inactive.

As for `Nc1nc2c(ncn2OC[C@H](CO)OCP(=O)(O)O)c(=O)[nH]1`, the growth inhibition was 61% (active) in assay [1] and 94% (active) in assay [4]. Also, the inhibition in assay [2] was 5%; in assay [3], -4%. Also, the result in assay [5], in assay [6], in assay [7] and in assay [8] was inactive.

Consider `COc1ccc2nccc(N3CCC(O)(CCNCc4ccc5c(n4)NC(=O)CO5)CC3)c2n1`, for which the growth inhibition in assay [1] was 24%; in assay [4], 100% (active). Further, the inhibition in assay [2] is 18%; in assay [3], -4%. Besides, the result in assay [5], in assay [6], in assay [7] and in assay [8] was inactive.

For `O=c1[nH]c2ccc3[nH]cccc3c2c1C=Nc1ccc(Cn2ccnc2)cc1`, the growth inhibition in assay [1] is 85% (active); in assay [4], 101% (active). Moreover, the inhibition was 33% in assay [2] and 1% in assay [3]. In addition, the result in assay [5], in assay [6], in assay [7] and in assay [8] was inactive.

For `N#CN1CC[C@@H](OC(=O)N[C@@H]2C[C@H]2c2ccccc2)C1`, the growth inhibition in assay [1] was 56% (active); in assay [4] it was 84% (active). Further, the figures for the inhibition in assay [2] and in assay [3] were -1% and -2%, respectively. Further, the result in assay [5], in assay [6], in assay [7] and in assay [8] was inactive.

Take `c1ccc2[nH]c(-c3ccc(-c4ccc(CN5CCN(c6ccncc6)CC5)cc4)cc3)nc2c1`: the growth inhibition in assay [1] was 100% (active); in assay [4], 101% (active). For the same compound, the inhibition is 48% in assay [2] and -3% in assay [3]. Further, the result in assay [5], in assay [6], in assay [7] and in assay [8] was inactive.

For the compound `CCNc1cc(C(=O)N[C@@H](Cc2ccccc2)[C@H](O)CN[C@H]2C[C@@H]3CC[C@H]2C3)cc(N2CCCCS2(=O)=O)c1`, the growth inhibition in assay [1] is 73% (active); in assay [4] it was 99% (active). In addition, the inhibition in assay [2] was -4%; in assay [3], 1%. Moreover, the result in assay [5], in assay [6], in assay [7] and in assay [8] was inactive.

`CC(C)CCN(Cc1cncn1Cc1cccc(C(F)(F)F)c1)C(=O)c1ccccc1C#N`: the growth inhibition in assay [1] was 96% (active); in assay [4], 99% (active). For the same compound, the values for the inhibition in assay [2] and in assay [3] were -4% and -2%, respectively. Besides, the result in assay [5], in assay [6], in assay [7] and in assay [8] was inactive.

As for `CCOc1cc2ccccc2cc1CNCCCCCCNCc1cc2ccccc2cc1OCC`, the growth inhibition was 76% (active) in assay [1] and 101% (active) in assay [4]. The values for the inhibition in assay [2] and in assay [3] were 99% (active) and 2%, respectively. For the same compound, the outcome in assay [5], in assay [6], in assay [7] and in assay [8] was inactive.

As to `CC1c2cccc(O)c2CCN1CCc1ccc(Cl)c(Cl)c1` (stereo not given), the growth inhibition in assay [1] was 99% (active); in assay [4], 102% (active). In addition, the figures for the inhibition in assay [2] and in assay [3] were 18% and -1%, respectively. Further, the result in assay [5], in assay [6], in assay [7] and in assay [8] was inactive.

`CCc1c(CCNCCCC(C)CCNCCc2ccc(OC)c(OC)c2CC)ccc(OC)c1OC` (stereo not given): the growth inhibition in assay [1] is 27%; in assay [4], 100% (active). In addition, the inhibition in assay [2] was 99% (active); in assay [3] it was 1%. Moreover, the outcome in assay [5], in assay [6], in assay [7] and in assay [8] was inactive.

As for `O=C1Nc2cccc3c2C1(CCCCN1CCC(c2c(-c4ccccc4)[nH]c4ccccc24)CC1)CCC3` (stereo not given), the figures for the growth inhibition in assay [1] and in assay [4] were 33% and 84% (active), respectively. In addition, the inhibition in assay [2] was 18%; in assay [3], -1%. Moreover, the result in assay [5], in assay [6], in assay [7] and in assay [8] was inactive.

Regarding `O=S(=O)(Nc1cccc(CCN2CCC(N3CCCCC3)CC2)c1)c1ccc(Oc2ccccc2)cc1`, the growth inhibition is 25% in assay [1] and 100% (active) in assay [4]. In addition, the inhibition in assay [2] was 28%; in assay [3], 0%. Also, the outcome in assay [5], in assay [6], in assay [7] and in assay [8] was inactive.
